Screens (PubChem)
DAX1 inh-1: inhibits human nuclear receptor DAX1 | P51843 | HEK293 Gal4-DAX1 luciferase reporter, luminescence | inhibition, % at 6.75 µM | 0.99% of 340,000 active | AID 504766;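 active = inhibition above the mean over all tested compounds plus 3 SD, cut at about 4.2% in these data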;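 note: 0% = DAX1-transfected cells with DMSO and 100% = empty-vector control cells with DMSO; inhibition shows as a rise in luminescence from relieved DAX1 repression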
DAX1 inh-2: DAX1 (NR0B1) inhibition, primary screen | HEK293T StAR-luciferase reporter, SF-1/DAX-1 repression relief | inhibition, % at 6.8 µM | 1.1% of 370,000 active | AID 652010;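 active = inhibition above the mean over all tested compounds plus 3 SD, cut at about 3.6% in these data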;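 note: 0% = DAX-1 cells with DMSO and 100% = cells lacking DAX-1 with DMSO; higher inhibition means more luminescence from relief of DAX-1 repression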
hgDAF12 agonist: agonists of H. glycines DAF-12 nuclear receptor; HEK293 GAL4-hgDAF12 UAS-luciferase reporter, agonist luminescence; normalized to butyrate control; activation, % at 6.8 µM; 1.8% of 370,000 active;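 active = activation above a cutoff set at the mean of all screened compounds plus 3 SD, cut at about 10% in these data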;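 note: 0% = DMSO wells and 100% = sodium butyrate wells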
ssDAF-12 act: activates DAF-12 receptor from parasite S. stercoralis; activation, % at 6.8 µM; HEK293 ssDAF-12/GRIP1 lit1-tk-luc reporter, luminescence; % of 3 µM dafachronic acid response; AID 652126; 1% of 370,000 active;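 active = activation above the mean over all tested compounds plus 3 SD, cut at about 0.9% in these data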;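 note: 0% = DMSO-only wells and 100% = 3 µM delta7-dafachronic acid wells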
hcDAF-12 act: activators of H. contortus DAF-12 nuclear receptor; AID 652067; 1.4% of 370,000 active; HEK293 hcDAF-12 lit1-tk-luc reporter, luminescence; 0% DMSO, 100% Δ7-dafachronic acid; activation, % at 6.8 µM;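 active = activation above the mean of all tested compounds plus 3 SD, cut at about 5.5% in these data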;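 note: 100% = response to 3 µM Δ7-dafachronic acid high control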
DAX1 conf: NR0B1 (human) inhibition, confirmation. 87% of 2,400 active. HEK293T StAR-promoter luciferase reporter, SF-1/DAX-1 repression. inhibition, % at 6.8 µM. shares compounds with DAX1 inh-2;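 active = inhibition above the average of every tested compound plus 3 SD, cut at about 3.8% in these data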;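 note: 0% = DAX-1 cells with DMSO and 100% = no DAX-1 control cells with DMSO; active compounds raise luminescence by relieving repression of the StAR reporter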
SF1 mutant ctr: counter-screen for DAX1 inhibitors: nonselective inhibitors with SF-1 AF2 mutant; shares compounds with DAX1 inh-2; HEK293 StAR-luciferase, luminescence; inhibition, % at 6.8 µM; 78% of 2,400 active;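 active = inhibition above the mean of all tested compounds plus 3 SD, cut at about 3% in these data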;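 note: 0% = DAX-1 transfected cells with DMSO and 100% = cells without DAX-1 with DMSO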
LXRb hcDAF ctr: LXR-beta agonism as hcDAF-12 counter-screen | shares compounds with hcDAF-12 act | HEK293 Gal4-LXR tk-luc reporter, luminescence, 24 h; normalized: DMSO 0%, positive control 100% | activation, % at 6.8 µM | 3,400 tested, under 10 active | AID 743027;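 active = mean percent activation of the reporter above a cutoff set as the average over tested compounds plus their standard deviation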
Target sequence (P55055 whole entry, looked up, the tested form may be a part): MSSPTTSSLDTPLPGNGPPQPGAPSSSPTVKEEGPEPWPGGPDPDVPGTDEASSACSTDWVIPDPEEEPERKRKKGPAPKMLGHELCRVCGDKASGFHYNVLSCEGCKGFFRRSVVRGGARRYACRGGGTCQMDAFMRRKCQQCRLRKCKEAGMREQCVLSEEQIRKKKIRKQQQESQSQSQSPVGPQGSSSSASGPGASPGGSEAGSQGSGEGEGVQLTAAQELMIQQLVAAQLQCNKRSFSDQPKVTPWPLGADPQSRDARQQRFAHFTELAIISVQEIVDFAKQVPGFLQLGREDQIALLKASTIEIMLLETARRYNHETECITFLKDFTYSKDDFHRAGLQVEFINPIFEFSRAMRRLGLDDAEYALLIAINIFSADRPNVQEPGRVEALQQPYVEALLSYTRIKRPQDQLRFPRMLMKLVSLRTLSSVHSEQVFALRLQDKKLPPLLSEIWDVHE
hcDAF12 ag: hcDAF-12 agonism, confirmation assay; shares compounds with hcDAF-12 act; HEK293 hcDAF-12 lit1-tk-luc reporter, luminescence; % of Δ7-dafachronic acid response; activation, % at 6.8 µM; 61% of 3,400 active; AID 743032;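 active = mean activation across triplicate tests above the threshold derived from the earlier primary screen, cut at about 5.5% in these data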;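 note: 0% = DMSO only wells and 100% = 3 µM Δ7-dafachronic acid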
hgDAF12 ag: confirmation of H. glycines DAF-12 agonists. shares compounds with hgDAF12 agonist. HEK293 GAL4-hgDAF12 luciferase reporter, agonist mode; percent of butyrate response. activation, % at 6.8 µM. 80% of 3,300 active;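 active = mean activation over triplicate wells above the hit cutoff derived from the earlier primary screen, cut at about 11% in these data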;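 note: 0% = DMSO low control and 100% = 2 mM sodium butyrate high control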
LXRb DAF12 ctr: activates human LXR-beta, counter-screen for DAF-12 agonists | shares compounds with hgDAF12 agonist | HEK293 Gal4-LXR luciferase reporter, 24 h | activation, % at 6.8 µM | 3,300 tested, under 10 active | AID 743051;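 active = mean activation of the triplicate above a set limit carried over from the primary screen, none filed active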
* hit, by the source's call; x = no result shown. A selection: hits, their analogues and other compounds. The true share with any hit is near 4.1%.

SMILES	DAX1 inh-1	DAX1 inh-2	hgDAF12 agonist	ssDAF-12 act	hcDAF-12 act	DAX1 conf	SF1 mutant ctr	LXRb hcDAF ctr	hcDAF12 ag	others
Cc1ccc2nc(N(CCN3CCOCC3)C(=O)CCS(=O)(=O)c3ccccc3)sc2c1	4	5.1*	14*	0	0	6.8*	4.8*	x	x	hgDAF12 ag=11*;LXRb DAF12 ctr=0
COc1cc(Cl)ccc1OCc1cc(C(=O)N2CCCC(OC)C2)no1 (stereo unspecified)	1	8.1*	18*	0	4	6.6*	4.1*	x	x	hgDAF12 ag=17*;LXRb DAF12 ctr=1
CCc1ccc(C2c3[nH]c4ccccc4c3CCN2C(=O)CNC(N)=O)cc1 (stereo unspecified)	-1	0	2	-1	2	x	x	x	x
O=C(Nc1ccc2ncccc2c1)c1cc(-c2ccc(Cl)cc2)nc2ccccc12	x	1	2	-1	2	x	x	x	x
Cc1ccc(NC(=O)C2=C(O)CCn3c2nc2ccccc23)cc1	1	0	4	1.9*	8.9*	x	x	0	5
Clc1ccccc1Nc1nc2ccccc2o1	1	9.3*	13*	1.2*	11*	14*	9.0*	1	10*	hgDAF12 ag=23*;LXRb DAF12 ctr=1
Nn1c(SCC(=O)N2CCOCC2)nnc1-c1cc(-c2ccc(Cl)cc2)n[nH]1	x	0	-1	-1	-2	x	x	x	x
COc1cccc2sc(Nc3nnc(-c4cccs4)o3)nc12	-1	0	6	0	4	x	x	x	x
C/C(=N\NC(=O)c1ccc2ccccc2c1)c1cccs1	1	9.8*	13*	0	3	7.5*	5.0*	x	x	hgDAF12 ag=21*;LXRb DAF12 ctr=1
COc1cc(Cl)cc(/C=C/c2ccc3ccccc3n2)c1OC(C)=O	0	5.1*	21*	0	4	11*	5.3*	x	x	hgDAF12 ag=13*;LXRb DAF12 ctr=1
NNC(=O)c1cccc(COc2ccc3c(c2)CCC3)c1	-5	4.9*	22*	1	5	15*	5.1*	x	x	hgDAF12 ag=22*;LXRb DAF12 ctr=1
Cc1ccc(N2C(=O)CC(Cn3nc(C)cc3C)C2=O)cc1 (stereo unspecified)	-1	1	1	-1	0	x	x	x	x
CC(C)c1nnc(NC(=O)c2ccc3c(c2)OCO3)s1	4	4.9*	15*	0	9.6*	12*	2	1	4	hgDAF12 ag=7;LXRb DAF12 ctr=1
Cc1cc(-c2nnc(CCC(=O)NCc3cccc(C(F)(F)F)c3)o2)no1	0	-1	3	0	0	x	x	x	x
COC(=O)[C@H]1C[C@@]2(n3ccc4ccccc43)c3ccccc3N[C@H]2N1	x	-1	-4	-1	4	x	x	x	x
CCCCS(=O)(=O)N1C2=NC(C(=O)OCC)=C(C(=O)OCC)C3N(Cc4ccc(C#N)cc4)c4ccccc4[C@]23C[C@H]1C(=O)OC (stereo partly specified)	x	-2	-2	-1	-2	x	x	x	x
COc1ccc(OC)c(CN2C(=O)CCCCC2(C)c2nnnn2C2CCCC2)c1 (stereo unspecified)	x	0	0	-2	-2	x	x	x	x
Cc1ccc(S(=O)(=O)Nc2ccc(O)c3ccccc23)c(C)c1	-1	-1	-2	0	0	x	x	x	x
CCCCNC(=O)CN1C(=O)NC2(CCOc3ccccc32)C1=O (stereo unspecified)	0	0	0	-1	-1	x	x	x	x
C=CCN(C(=O)[C@@H](C1CC1)[C@@H](O)c1ccc(Cl)cc1)c1ccccc1	x	-2	-2	-1	-2	x	x	x	x
O=C1NC(=O)C2C3C=CC(C12)C1C(=O)NC(=O)C31 (stereo unspecified)	x	-1	1	-1	2	x	x	x	x
